# Assay results published in PubChem BioAssay (NCI).
# This is part of a sample that, as a whole, favours compounds with a hit. Of some 83,000 tested, about 20% had one in any assay.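 Results are percent growth after 48 hours of single-concentration exposure. 100 means growth as in untreated cells, lower positive values show inhibition; negative values down to -100 show cell death.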 Activity calls are given as the source filed them. Rule for the calls: active = growth percent below 10; inactive = the rest.
# Test system: MDA-MB-468 breast
# Experiment: NCI-60 one-dose screen, 48 h (100 = growth as untreated, 0 = no growth, -100 = all killed)
# Conditions: 10 µM unless noted
row,Compound,growth
1,CN(C)c1ccc(/C=C\N=Nc2ccc(Br)cc2)cc1,106% (inactive)
2,Cc1ccc2cc3c(N)c4c(C)ccc(C)c4nc3nc2c1,29.9% (inactive)
3,Nc1nc(N)c2c(n1)NC(c1ccc(Cl)cc1)CC(c1cccc(Nc3ccncc3)c1)=N2 (stereo not given),57.4% (inactive)
4,O=C(NCCCCCCNC(=O)c1c2c(nc3ccccc13)-c1cccnc1SC2)c1c2c(nc3ccccc13)-c1cccnc1SC2,90.4% (inactive)
5,COc1cc(C(=O)c2cc3c(cc2C)OCO3)cc(OC)c1OC,27.6% (inactive)
6,COc1cc(-c2nn(C(C)(C)C)cc2-c2ccnc(NCCCNS(=O)(=O)c3cccc(F)c3)n2)ccc1Cl,77.8% (inactive)
7,CCc1cc2c(cc1N1CCC(N3CCOCC3)CC1)C(C)(C)c1[nH]c3cc(C#N)ccc3c1C2=O,-38.2% (active)
8,Nc1ccc2[nH]c(-c3ccccc3)cc(=O)c2c1,51% (inactive)
9,CCOC(=O)C1(N)CCCCC1,105% (inactive)
10,CCNC(=O)Oc1ccc(/C(=C(\C)c2ccccc2)c2ccc(OCCN3CCCCC3)cc2)cc1,76.6% (inactive)
11,O=C(NCCn1ccnc1)c1ccc(-c2nc3ccc4[nH]ncc4c3c3c2CCCC3)cc1,10.1% (inactive)
12,N#Cc1ccc(C(=O)CSc2nccc(Nc3ccc(C(=O)O)cc3)n2)cc1,101% (inactive)
13,CN1CCN(Cc2ccc(NC(=O)c3ccc(C#N)c(C#Cc4cnc(N)c5ncccc45)c3)cc2C(F)(F)F)CC1,98% (inactive)
14,O=c1ncc(-c2ccc(C(F)(F)F)cc2)c(NC2CCCCCC2)[nH]1,11.8% (inactive)
15,COc1cc(Cl)cc(-c2nn(-c3cccc(NC(=O)Nc4cc(C(F)(F)F)cc(C(F)(F)F)c4)c3)cc2-c2ccncc2)c1,-2.95% (active)
16,OB(O)c1ccsc1-c1nc2ccc3[nH]ncc3c2c2c1CCCC2,8.64% (active)
17,COc1cc(/C=C/C(=O)/C=C(/C=C/c2ccc(OC(C)=O)c(OC)c2)OB(F)F)ccc1OC(C)=O,48.8% (inactive)
18,Cc1c(C(N)=O)sc2c1C(=O)N(Cc1ccccc1)C1=NN=C(c3ccc(Cl)cc3)CN12,60.1% (inactive)
19,O=c1c2sc3ncc(Cl)cc3c2nnn1-c1cccc(Cl)c1,97.3% (inactive)
20,COc1cc2c(c(OC)c1OC)C(=O)CC(c1cccc(C(=O)Nc3ccc(C#N)cc3)c1)O2 (stereo not given),58.9% (inactive)

row,Compound,growth
1,NS(=O)(=O)c1ccc(Nc2nc(N/N=C/C=C/c3ccccc3)nc(Nc3ccccc3)n2)cc1,15.6% (inactive)
2,CN(C)C(=S)N=Nc1c(O)[nH]c2ccccc12,-2.36% (active)
3,Nc1nc(=O)c2ccccc2s1,109% (inactive)
4,CCN1CCN(C(=O)[C@]23CCC(C)(C)C[C@@H]2C2=CC[C@@H]4[C@@]5(C)C/C(=C/c6ccncc6)C(=O)C(C)(C)[C@@H]5CC[C@@]4(C)[C@]2(C)CC3)CC1,-49.8% (active)
5,O=C(Nc1cccc(-n2ccc3c(NC(=O)c4ccccc4)nccc32)c1)Nc1cc(C(F)(F)F)cc(C(F)(F)F)c1,7.42% (active)
6,CC1=C[C@@H]2c3c(c(O)c(O)c4oc5cc(O)cc(O)c5c(=O)c34)[C@@H](c3cc(O)c(O)c4oc5cc(O)cc(O)c5c(=O)c34)[C@@H]2C(C)(C)C1,-19.5% (active)
7,CN(C)C(CNc1oc(-c2cccc3ccccc23)nc1C#N)c1ccco1 (stereo not given),97% (inactive)
8,COc1cc2c(c(OC)c1OC)CCC(c1cccc(C(=O)Nc3ccc(Br)cc3)c1)O2 (stereo not given),38.2% (inactive)
9,COC(=O)c1ccc(NC2=C(Cl)C(=O)C(C)=C(C)C2=O)cc1,-45.9% (active)
10,COC(=O)C(CC=O)C(=O)C(=O)Nc1cccc(C(F)(F)F)c1 (stereo not given),104% (inactive)
11,CN(C)c1ccc2c(N(C)C)cc(N(C)C)nc2c1,7.64% (active)
12,Nc1cc2ccccc2c(O)c1O,-3.32% (active)
13,C=CC(=O)Nc1cccc(Nc2nc(Nc3ccc(N4CCN(C(C)=O)CC4)cc3OC)ncc2C(F)(F)F)c1,-48.8% (active)
14,COc1ccc(Oc2nc(Nc3ccc(N4CCOCC4)cc3)ncc2NC(=O)c2cccc(C(F)(F)F)c2)cc1,93% (inactive)
15,COc1ccc(C/C(C)=C(/c2ccc(OCCN3CCCC3)cc2)c2ccc(OC(=O)NCc3ccccc3)cc2)cc1,78.9% (inactive)
16,CCCCCCCCCCN(CCCCCCCCCC)CC(=O)c1ccc2cc(Br)c3ccccc3c2c1,100% (inactive)
17,COc1cc2oc(-c3cccc(NC(=O)c4cc(N)ccc4Cl)c3)cc(=O)c2c(OC)c1OC,95.3% (inactive)
18,COc1ccc(S(=O)(=O)NCCCNc2nccc(-n3cnc4ccccc43)n2)cc1,77.2% (inactive)
19,Cn1ccnc1C(=O)/C=C/c1ccc(CC(=O)Nc2ccccc2)cc1,-12.9% (active)
20,O=C(Oc1ccc(CCl)cc1)c1ccccc1,-62.7% (active)
